# PubChem BioAssay (NCATS)
# “And” between values parts separate entries of the source, which are not always exact repeats. Equal values may be shown once. Inconclusive results are not listed. The source holds several records for some structures; these can differ, active in one and inactive in another. Values without a mark were called inactive. The source made the active and inactive calls. The call rests on the fitted dose curve; in most records, active means well fitted inhibition curve with a large enough effect; inconclusive means small, poorly fitted or top-dose-only effect; inactive means flat fitted curve, though single readings scatter.
# Assay: Drug repurposing screens with cells derived from glioblastoma tumor samples (AID 1345199); further: nearly all actives have a fitted effect of over 40% in size
# Details: GBM patient neurospheres viability, ATP luminescence, 48 h
# Protocol: CD133+ cells were isolated from GBM patient biopsies and cultured as neurospheres. Neurospheres from four patients were used to screen the NCATS pharmaceutical collection (NPC) library of approved drugs and bioactive compounds. […] The neurospheres were incubated with drugs for 48 hours in 1536-well format, then assayed with an ATP content cell viability assay. […] These hits were cherry picked to confirm activity in the four original GBM lines screened plus three other slower growing GMB lines (unable to yield enough cells for a full primary screen). Variable activities of the confirmed primary hits in the different GBM patient lines were observed. The patient line 206 responded to the greatest number of compounds and line 923 responded to the least amount of active compounds.
# [1] = at 45.9 µM (top of the series), tumour line B
# [2] = at 46.1 µM (top of the series), tumour line C
# [3] = at 45.9 µM (top of the series), tumour line D
# [4] = at 46 µM (top of the series), tumour line A
# On the % scale 0 is the no-effect control and ±100 the full control effect; potency means the concentration at half of the fitted maximal effect.
compound,measurement,setting,value
O=c1n(CCCN2CCN(c3cccc(Cl)c3)CC2)nc2ccccn12,"activity, negative = cell killing","at 20 µM (top of the series), tumour line C",-4.25%
same,"activity, negative = cell killing","at 21.2 µM (top of the series), tumour line B",-8.69%
same,"activity, negative = cell killing","at 21.2 µM (top of the series), tumour line D",3.95%
Cn1cnc([N+](=O)[O-])c1Sc1ncnc2nc[nH]c12,"activity, negative = cell killing",[1],-21.8%
same,"activity, negative = cell killing",[2],-41.7%
same,Potency,tumour line A,2.51 µM (active)
O=c1[nH]cnc2[nH]ncc12,"activity, negative = cell killing",[1],-5.74%
same,"activity, negative = cell killing",[3],-0.0406%
same,"activity, negative = cell killing",[4],-9.81%
same,"activity, negative = cell killing",[2],7.88%
NCCCC(N)(C(=O)O)C(F)F (configuration not stated),"activity, negative = cell killing",[1],-9.02%
same,"activity, negative = cell killing",[3],7.69%
same,"activity, negative = cell killing",[4],-29.6%
same,"activity, negative = cell killing",[2],-4.46%
CCn1cc(C(=O)O)c(=O)c2cc(F)c(N3CCNC(C)C3)c(F)c21 (configuration not stated),"activity, negative = cell killing",[1],-18.8% and -6.47%
same,"activity, negative = cell killing",[3],-1.92% and -11.9%
same,"activity, negative = cell killing",[4],-14% and -29.8%
same,"activity, negative = cell killing",[2],-19.8% and -7.41%
N=c1nc(N2CCCCC2)cc(N)n1O,"activity, negative = cell killing",[1],-6.91%
same,"activity, negative = cell killing",[3],-11%
same,"activity, negative = cell killing",[4],-16.6%
C1COC(NC(C2CC2)C2CC2)=N1,"activity, negative = cell killing",[1],-27.8%
same,"activity, negative = cell killing",[2],-23.7%
CCCc1nc2c(C)cc(-c3nc4ccccc4n3C)cc2n1Cc1ccc(-c2ccccc2C(=O)O)cc1,"activity, negative = cell killing",[1],-13.6%
same,"activity, negative = cell killing",[3],-10.2%
same,"activity, negative = cell killing",[4],-16.9%
same,"activity, negative = cell killing",[2],-10.7%
Cc1cnc(NC(=O)C2=C(O)c3ccccc3S(=O)(=O)N2C)s1,"activity, negative = cell killing",[1],-11.1% and -5.23%
same,"activity, negative = cell killing",[3],7.55% and -2.79%
same,"activity, negative = cell killing",[4],-27.8%
same,"activity, negative = cell killing",[2],4.05% and -0.835%
NS(=O)(=O)c1cc2c(cc1Cl)NC=NS2(=O)=O,"activity, negative = cell killing",[1],-4.14%
same,"activity, negative = cell killing",[3],-10.8%
same,"activity, negative = cell killing",[2],23.2%
Clc1ccc(Nc2nnc(Cc3ccncc3)c3ccccc23)cc1,"activity, negative = cell killing",[1],-12.8% and 0.35%
same,"activity, negative = cell killing",[2],-11.6% and 1.14%
same,Potency,tumour line A,12.6 µM (active) and 7.08 µM (active)
O=NN(CCCl)C(=O)NCCCl,"activity, negative = cell killing",[1],-7.98%
same,"activity, negative = cell killing",[3],-22.2%
same,"activity, negative = cell killing",[4],-13.2%
same,"activity, negative = cell killing",[2],-21%
Nc1nc2ccc(OC(F)(F)F)cc2s1,"activity, negative = cell killing",[2],16.9%
